The panel holds about 83,000 compounds, 20% with a hit somewhere; the sample as a whole holds those more often.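 Single-concentration screen, 48 h exposure, 96-well plates. Endpoint: percent growth. Below 10 = active.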 Values without a mark were called inactive. Active and inactive are the calls of the source.
Assays:
Assay in all cases: NCI-60 one-dose screen, 48 h (100 = growth as untreated, 0 = no growth, -100 = all killed)
Settings in all cases: 10 µM unless noted
[1] = tested on: DU-145 prostate
[2] = tested on: K-562 leukemia
[3] = tested on: MALME-3M melanoma
[4] = tested on: MDA-MB-231 breast
[5] = tested on: RXF 393 renal
[6] = tested on: SF-268 CNS
[7] = tested on: SF-295 CNS
[8] = tested on: SF-539 CNS
[9] = tested on: UACC-257 melanoma
[10] = tested on: M14 melanoma
[11] = tested on: HCT-15 colon
[12] = tested on: HT29 colon
[13] = tested on: SNB-75 CNS
[14] = tested on: SNB-19 CNS
[15] = tested on: U251 CNS
[16] = tested on: PC-3 prostate
[17] = tested on: SK-MEL-5 melanoma
[18] = tested on: UACC-62 melanoma
[19] = tested on: LOX IMVI melanoma
[20] = tested on: SK-MEL-28 melanoma

Compound	growth [1]	growth [2]	growth [3]	growth [4]	growth [5]	growth [6]	growth [7]	growth [8]	growth [9]	growth [10]	growth [11]	growth [12]	growth [13]	growth [14]	growth [15]	growth [16]	growth [17]	growth [18]	growth [19]	growth [20]
C=CCn1c(C)nc2ccc(Nc3nc(Nc4ccc5nc(C)n(CC=C)c5c4)c4ccccc4n3)cc21	-67.6% (active)	-43.5% (active)	-78.9% (active)	-78.8% (active)	-80.7% (active)	-32.4% (active)	-67.5% (active)	-93.8% (active)	-87.6% (active)	-88.4% (active)	-51.7% (active)	-96.7% (active)	-95.2% (active)	30.6%	-94.2% (active)	-47.8% (active)	-94.2% (active)	-87% (active)	-88.6% (active)	-96% (active)
C=CCn1c(SCC(=O)Nc2ccc(C(=O)/C=C/c3ccc(Cl)cc3)cc2)nnc1-c1ccc(Br)cc1	75.3%	61%	97.6%	81.2%	74.8%	73.6%	96.8%	90.3%	92.3%	89.7%	81.2%	67.5%	75.6%	77.8%	79.5%	68%	82.7%	71%	77.7%	105%
Cc1csc(Nc2nc(-c3ccccn3)nc(C(Cl)(Cl)Cl)n2)n1	69.7%	87.8%	73.9%	80.3%	91.4%	82.8%	91%	94.2%	78.8%	83.7%	57.2%	68%	90.1%	80.9%	62.2%	91.1%	86.2%	84.3%	49.4%	87.6%
Cn1cc(-c2csc(-c3c[nH]c4ccc(Br)cc34)n2)c2ccnc(Cl)c21	42.9%	17.6%	112%	54.8%	51%	86.7%	62.1%	67.6%	17.4%	43.2%	-0.791% (active)	20.8%	85.2%	81.7%	33.4%	50.2%	71.7%	68.8%	26.2%	71.7%
NC(Cc1ccc(O)c([N+](=O)[O-])c1)C(=O)O (stereo not given)	106%	101%	109%	113%	108%	99.8%	117%	100%	99.8%	101%	98.5%	99.1%	97.2%	105%	97.2%	90.5%	105%	103%	94.3%	99.9%
Cc1ccc(Nn2c(SCC(=O)Nc3nc(-c4ccccc4)cs3)nc(C)c2C)cc1	83.4%	37.7%	92%	46%	61.5%	81.7%	46.1%	73.7%	54.1%	77%	67.2%	56.1%	24.4%	74.3%	49.3%	71.8%	-66.7% (active)	51.8%	51.9%	82.8%
CN(C)CCNC(=O)c1cc2c3cc(Cl)ccc3[nH]c2c2ncccc12	7.58% (active)	-25.1% (active)	-29.9% (active)	30.3%	15.5%	13.5%	22.1%	5.06% (active)	18.4%	-81% (active)	14.2%	0.808% (active)	44.7%	40%	11.5%	22.4%	-38.8% (active)	-86.5% (active)	-77.5% (active)	-59.3% (active)
Cc1nc2sc(C(=O)Nc3cccc4ccccc34)c(N)c2cc1C(O)c1ccccc1 (stereo not given)	5.38% (active)	4.79% (active)	46.9%	17.1%	36.2%	23.5%	10.2%	-7.12% (active)	51.6%	7.59% (active)	13.1%	10.5%	68.8%	26.2%	1.5% (active)	14.8%	-53.1% (active)	17.8%	21.4%	54.3%
CCN(CC)c1ccc(\C=N/N=C(N)/C(N)=N\N=C/c2ccc(N(CC)CC)cc2)cc1	110%	99.3%	93.9%	112%	109%	105%	98.9%	107%	104%	110%	92.4%	99.2%	93%	113%	97.9%	97.1%	97.1%	104%	101%	105%
O=C1Nc2ccc(C(=O)O)cc2/C1=N/c1nnc(Sc2ccccc2)s1	110%	96.2%	113%	106%	117%	96.4%	102%	96.8%	107%	104%	104%	115%	94.2%	102%	98%	104%	104%	99%	96.3%	112%
N#CC(C#N)N=Nc1ccc(Br)cc1	38.5%	12.5%	12.1%	18.5%	87.4%	90.2%	95.7%	30.4%	10%	42.9%	16.8%	20.9%	94.2%	96.3%	83.4%	19.1%	77.9%	37.4%	60.1%	43.8%
CS(=O)(=O)Nc1cc(-c2ccc3ncnc(Nc4ccc5c(cnn5Cc5ccc(F)cc5)c4)c3c2)cnc1Cl	62.1%	48.5%	-4.18% (active)	32.9%	9.93% (active)	14.9%	66.1%	27.5%	50%	36.8%	82.1%	53.3%	-10.1% (active)	47%	37.2%	38.2%	13.9%	21%	18.3%	16.7%
COc1ccc(/C=C(\C#N)n2nnc3ccc(Cl)cc32)cc1	64.5%	21.2%	79.5%	76.1%	48.7%	76.1%	85.7%	53.2%	76.3%	58.1%	38.9%	26.3%	20.4%	55.2%	61.7%	63.7%	81.7%	62.3%	56.9%	71.4%
COc1ccc(C2=C(Nc3ccc(C(=O)Nc4ccccc4)cc3)C(=O)N(C)C2=O)cc1	98%	81.5%	93.7%	83.2%	105%	97.1%	98.9%	97.6%	87.6%	99.9%	89.1%	84%	88.9%	95.3%	95.4%	80.7%	96.2%	92.3%	84.6%	111%
Fc1cccc(Oc2ccc(Nc3ncnc4ccc(OCCCN5CCOCC5)cc34)cc2Cl)c1	52.5%	3.55% (active)	24.6%	61.4%	55.5%	54.4%	82.7%	88.1%	12.5%	-44% (active)	10.8%	18.2%	77.2%	63.3%	47.4%	63.8%	32.3%	71.6%	21.6%	68.4%
CCN1C(=O)N(CC)C2C1NN=c1s/c(=C\c3ccccc3F)c(=O)n12 (stereo not given)	2.54% (active)	8.14% (active)	52.6%	15.2%	52%	44.6%	12.4%	-18.1% (active)	53.1%	2.5% (active)	8.45% (active)	1.76% (active)	10.8%	31%	1.71% (active)	25.1%	-21.1% (active)	34.4%	15.8%	61.2%
